In PubChem BioAssay AID371 (SRMLSC, 2006):
The whole screen tested about 3,300 compounds, of which about 280 (8.5%) were called active. The list comes from a sample in which actives are over-represented; it also holds similar structures and randomly drawn compounds. Values without a mark were called inactive.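 The calls were made as follows: active = mean growth inhibition over the two runs of 50% or more; inactive = mean growth inhibition under 50%.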

test: A549 NSCLC cell proliferation inhibitors – ATP luminescence, human non-small cell lung line, primary screen (AID 371); details: at 10 µM, hits give high values;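 also: compound exposure lasted 72 h before the ATP read; 0% = untreated cell signal and 100% = no luminescence left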

SMILES | growth inhibition
CC(CN1c2ccccc2Sc2ccccc21)N(C)C (stereo not drawn) | 25.9%
CCC(=O)Nc1ccc(-c2nnc(-c3ccccc3)o2)cc1 | 33.7%
O=C(O)C(O)c1ccco1 (stereo not drawn) | 3.07%
Cn1nnnc1-c1cc(Br)ccc1NC(=O)c1ccccc1 | 10.8%
CCN1CCCC1Cn1cnc2c([nH]c3ccc(C)cc32)c1=O (stereo not drawn) | 6.64%
CC1CCc2cc(F)cc3c(O)c(C(=O)NCC4CCCO4)c(=O)n1c23 (stereo not drawn) | 61.9% (active)
Cn1c(NCC(O)c2ccccc2)nc2c1c(=O)n(Cc1ccc(Cl)cc1)c(=O)n2C (stereo not drawn) | 71.7% (active)
CC(=O)O[C@]1(C(C)=O)CC[C@H]2[C@@H]3C=C(C)C4=CC(=O)CC[C@]4(C)[C@H]3CC[C@@]21C | 34.5%
CCOC(=O)CC(C#N)c1cn(C)c2ccccc12 (stereo not drawn) | 3.83%
COc1cc(-c2nn3c(-c4ccco4)nnc3s2)cc(OC)c1OC | 0.05%
C(=C\c1ccccc1)/CN1CCN(C(c2ccccc2)c2ccccc2)CC1 | 22.9%
CC1CN(C2CCN(S(=O)(=O)c3ccc4ccccc4c3)CC2)CC(C)O1 (stereo not drawn) | 8.58%
Cc1cc(C)n(-c2nnc(C)n2/N=C/c2ccccc2F)n1 | -1.21%
COn1c(=S)[nH]c2ccccc2c1=O | 3.49%
CCSc1nnc(NC(=O)NCC(F)(F)F)s1 | -0.28%
COc1ccc(/C(O)=C2\C(=O)C(=O)N(c3cc(C)on3)C2c2ccccc2OC)cc1 (stereo not drawn) | -10.7%
CC1(C)Cc2c(C#N)c(NCCN3CCOCC3)nc(-c3ccco3)c2CO1 | 3.05%
CC1(C)Cc2c(oc3ncn4ncnc4c23)CO1 | 0.31%
C=CCOC(=O)C1=C(C)NC(SCC(=O)N(CC)CC)=C(C#N)C1c1ccco1 (stereo not drawn) | 21.8%
CCOc1ccc2c(C)nc(NC3=NC(C)(C)C=C(C)N3)nc2c1 | 72% (active)
Cc1nn(C)cc1/C=N/n1nnnc1N | 3.1%
CCCc1nnc(NC(=O)Nc2ccccc2OC)s1 | 17.3%
c1cc(-c2nnc3sc(C4CCCCC4)nn23)ccn1 | -0.46%
Cc1ccc(Cn2ncc3c(N4CCOCC4)ncnc32)cc1 | 19.4%
Cn1c(NCc2ccccc2)nc2c1c(=O)n(Cc1ccccc1)c(=O)n2C | 39.1%

SMILES | growth inhibition
CCCOc1ccccc1C(=O)NCCCC(=O)O | -12.4%
CCC(=O)Nc1cccc(-c2nnc(SCC(=O)NCc3ccco3)n2C)c1 | -4.64%
COc1ccc2[nH]c(C)c(C(=O)CN3CCN(C(=O)c4ccco4)CC3)c2c1 | 7.48%
COc1ccc2c(c1OC)C(=O)N1c3ccccc3C(=O)N(c3ccccc3)C21 (stereo not drawn) | 36.5%
CC(C)OC(=O)C(C#N)c1nc2ccccc2nc1N1CCCC1 (stereo not drawn) | 18.3%
CCCCc1oc2ccccc2c1C(=O)c1cc(I)c(OCCN(CC)CC)c(I)c1 | 83.4% (active)
CCCCNc1nc2c(c(=O)n(C)c(=O)n2C)n1Cc1cccc(OC)c1 | 59.5% (active)
Cc1ccc2c(=O)c(CN(C)C3CCN(C)CC3)c(C)[nH]c2c1C | 5.56%
COc1cccc(-c2nc(N3CC(C)CC(C)C3)c3ccccc3n2)c1O (stereo not drawn) | 30.1%
COc1cccc(OC)c1OCC(C)CNCC1CCCO1 (stereo not drawn) | 3.8%
CCOc1ccc(/C(O)=C2/C(=O)C(=O)N(c3nc(C)c(C)s3)C2c2ccco2)cc1 (stereo not drawn) | 18.5%
COc1cccc(-c2nnc3sc(-c4ccco4)nn23)c1 | 11.9%
COc1ccc(Cn2c(N)c(C#N)c3nc4ccccc4nc32)cc1OC | 11.7%
OCCN1CCN(CCCN2c3ccccc3Sc3ccc(C(F)(F)F)cc32)CC1 | 92.3% (active)
Oc1ccc(/C=C/c2cc(O)cc(O)c2)cc1 | 63.9% (active)
C/C=C(/C(=C/C)c1ccc(O)cc1)c1ccc(O)cc1 | 50.9% (active)
COc1cc(-c2nn3c(-c4ccccn4)nnc3s2)cc(OC)c1OC | -8.06%
Cn1ncc(N=Cc2c(O)ccc3ccccc23)c1C(=O)N1CCOCC1 | 3.71%
O=C(Nc1ccccn1)c1ccc(=O)[nH]n1 | 5.88%
Cc1ccc(C(=O)C2=C(O)C(=O)N(c3ncccn3)C2c2cccc(Cl)c2)o1 (stereo not drawn) | -5.18%
O=C(Nc1ccc(N2CCN(C(=O)c3ccccc3)CC2)c(Cl)c1)c1ccc(Br)o1 | 64.9% (active)
CCc1ccc(NC(=O)CSC2=C(C#N)C(c3ccc4c(c3)OCO4)CC(=O)N2)cc1 (stereo not drawn) | 8.25%
O=C(COc1ccccc1)Nc1ccc(-c2nnc(-c3ccco3)o2)cc1 | -6.02%
CC1(C)Cc2c(C#N)c(N3CCN(C(=O)c4ccco4)CC3)nc(-c3ccco3)c2CS1 | 50.1% (active)
COc1cccc(-c2nc(NCCN3CCOCC3)c3ccccc3n2)c1O | 80.7% (active)

SMILES | growth inhibition
COCCCNC(=O)C(C#N)c1nc2ccccc2nc1N1CCCC1 (stereo not drawn) | 9.56%
CN(C)CC(O)COc1cccc(OCC(O)CN(C)C)c1 (stereo not drawn) | 2.88%
CC(C)c1nc2n[nH]c(N)c2c2c1CCC2 | -2.18%
CCOC(=O)c1c(CN2CCN(C)CC2)n(C)c2cc(Br)c(OC)cc12 | 89.8% (active)
Cc1cc(-c2cc(-c3ccc(Cl)cc3)nc(N)c2C#N)co1 | 30.1%
C=CCn1c(=O)c(C(=O)NCCN(CC)CC)c(O)c2ccccc21 | 13.9%
C=CCN(C(=O)CCC(=O)O)C1CC(=O)N(c2ccc(OCCC)cc2)C1=O (stereo not drawn) | 34.7%
COC(=O)C1=C(C)NC(C)=C(C(=O)OC)C1c1ccccc1[N+](=O)[O-] | 47.5%
CCCCC(C(=O)O)C(C)CC(=O)Nc1cccc(C(=O)O)c1 (stereo not drawn) | -1.54%
COc1ccc(C2=Nn3c(nnc3-c3ccccn3)SC2)cc1OC | 3.8%
CCCc1cc(-c2nc(N)ncc2-c2ccc3c(c2)OCCCO3)c(O)cc1OC | 78.2% (active)
Cc1cccc(NC(=O)c2c(C)cc(=O)oc2C)n1 | -3.57%
CCSc1nnc(N(CCC#N)CCC#N)s1 | 4.31%
CCOC(=O)C1CCCN(c2nc3ccccc3nc2C(C#N)C(=O)OC(C)COC)C1 (stereo not drawn) | 24.2%
CCOc1cccc(-c2nnc3sc(-c4ccc(C)cc4)nn23)c1 | 48.3%
COCCc1ccc(OCC(O)CNC(C)C)cc1 (stereo not drawn) | 1.47%
Cc1cc(=O)oc(C)c1C(=O)NCCN1CCOCC1 | -2.84%
Cc1cccc(C)c1NC(=O)CSCC(=O)c1ccc(O)c(O)c1 | 76.2% (active)
Cc1ccc2[nH]c3c(c2c1)CN(C(=O)CN1CCN(c2ccccn2)CC1)CC3 | 15.6%
Cc1ccc2[nH]c3c(NCCN4CCOCC4)ncnc3c2c1 | 18%
Cc1csc2nc(CSc3nc4ccccc4o3)cn12 | 29.3%
O=c1/c(=C\c2cccn2-c2ccccc2)sc2nc3ccccc3n12 | 26.5%
COc1cccc2c1C(=O)c1c(O)c3c(c(O)c1C2=O)C[C@@](O)(C(=O)CO)C[C@@H]3O[C@H]1C[C@H](N)[C@H](O)[C@H](C)O1 | 82.1% (active)
CCC(=O)Nc1nc2ccccc2n1Cc1ccccc1C | 64.4% (active)
Cc1ccc(N(CC(=O)O)C2SC(=O)NC2=O)cc1 (stereo not drawn) | -7.76%

SMILES | growth inhibition
CCN(CC)CCN1C(=O)c2ccccc2NC1c1cc(OC)c(OC)c(OC)c1 (stereo not drawn) | 0.59%
O=C(NCc1ccco1)c1ccc(=O)oc1 | -3.09%
C1CCC(C(CC2CCCCN2)C2CCCCC2)CC1 (stereo not drawn) | 91.8% (active)
CCN1CCc2c(C#N)c(N3CCOCC3)nc(NCCO)c2C1 | 6.84%
O=C(Nc1ccc2c(c1)OCO2)c1cncc(Br)c1 | 4.86%
COc1ccc(OC)c(C2/C(=C(\O)c3ccc4c(c3)OCCO4)C(=O)C(=O)N2CCCN(C)C)c1 (stereo not drawn) | 7.35%
COC(=O)CSc1nc2c(c(=O)n(C)c(=O)n2C)n1CCC(C)C | -2.98%
Cn1c(NCc2ccco2)nc2c1c(=O)n(Cc1ccc(Cl)c(Cl)c1)c(=O)n2C | 70% (active)
CCOc1ccc(S(=O)(=O)NC(C)(C)C)cc1-c1nc2c(C(C)(C)C)nn(C)c2c(=O)[nH]1 | 62.9% (active)
CCCn1c(SCC#N)nc2c(c1=O)C1(CCCC1)Cc1ccccc1-2 | 21.2%
COCCn1c(N)c(C(=O)NCC2CCCO2)c2nc3ccccc3nc21 (stereo not drawn) | 23.5%
CCCCCCn1c(SCCN2CCOCC2)nc2c1c(=O)[nH]c(=O)n2C | 7.31%
CCOC(=O)c1c(C)n(C)c2ccc(OC)c(NC(=O)CN3CCCCC3)c12 | 6.99%
CCCSc1nnc(NC(=O)Nc2ccccc2)s1 | 45.3%
O=C1c2ccccc2C(=O)N1CCN1CCc2ccccc21 | 8.36%
CN(CCNC(=O)c1ccc(/C=N/O)nc1)Cc1ccccc1 | -0.01%
COc1ccc(CNc2oc(COc3ccccc3Cl)nc2C#N)cc1 | 34.1%
Cn1ccnc1SCCC#N | -0.21%
CCOC(=O)c1[nH]c2ccc(Br)cc2c1NC(=O)CNC | 15.7%
COC(=O)c1ccccc1NC(=O)C1COc2ccccc2O1 (stereo not drawn) | 11.9%
CNCCCC12CCC(c3ccccc31)c1ccccc12 | 52.9% (active)
Cc1cc(C)n(C(=O)CSc2nc3ccccc3o2)n1 | -7.75%
C=C1C2(C(=O)Nc3nccs3)CCC(C2)C1(C)C (stereo not drawn) | 5.39%
